Results: PubChem BioAssay (NCATS)
Records with an inconclusive call do not appear. Where a call stands in place of a potency, no number is given. Active and inactive are the calls of the source. Unless noted, calls come from the whole dose curve; as a rule, active = well fitted curve in the direction sought with a large enough effect; inconclusive = small, poorly fitted or top-dose-only effect, or another doubt; inactive = no such curve, though single readings can be large; an effect the other way counts as inactive or inconclusive.

Key:
[1] = High-throughput drug toxicity screening in the BPDCN cell line Cal-1 (AID 1224825; call rule not given here); conditions: Cal-1 BPDCN cell viability, qHTS; at 45.8 µM (top of the series) unless noted
In short: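 500 Cal-1 cells/well, RPMI + glutamine + 10% FBS (phenol red-free); cpd added by pin tool; 48 h, 37C, 5% CO2; CTG 15 min RT, lumi read. Normalised: DMSO 100%, bortezomib 9.2 uM 0%.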

[2] = qHTS assay for measurement of the activity of small molecule inhibitors on Zika virus induced Caspase-3 activity in human iPSC derived neural progenitor cells (hNPCs) (AID 1224857); note: nearly all actives have a fitted effect of over 65% in size; note: potency is the fitted concentration of half-maximal effect
In short: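 Cells were plated at 350 per well and grown 16 to 20 hours. Compound pretreatment lasted one hour, after which ZIKV (2 FFU/cell) was added for 6 hours. Percent inhibition was normalized between uninfected and infected controls.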

[3] = qHTS Screen of the MIPE 4.0 Collection Against Ewings Sarcoma (TC71) (AID 1259253); note: nearly all actives have a fitted effect of over 40% in size; note: potency is the fitted concentration of half-maximal effect
In short: (§1)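 After a 4 h attachment period in RPMI/5% FBS, cells were pin-dosed with test compounds; DMSO served as negative and 9.2 uM bortezomib (final) as positive control. Luminescent CellTiter-Glo signal at 48 h defined viability.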

[4] = qHTS Screen of the MIPE 4.0 Collection Against Ewings Sarcoma (EW8) (AID 1259255); note: nearly all actives have a fitted effect of over 35% in size; note: potency is the fitted concentration of half-maximal effect
In short: as §1

[5] = qHTS Screen of the MIPE 4.0 Collection Against Ewings Sarcoma (TC32) (AID 1259256); note: nearly all actives have a fitted effect of over 45% in size; note: potency is the fitted concentration of half-maximal effect
In short: as §1

[6] = P-glycoprotein substrates identified in KB-8-5-11 adenocarcinoma cell line, qHTS therapeutic library screen (AID 1346987); note: nearly all actives have a fitted effect of over 65% in size; note: potency is the fitted concentration of half-maximal effect
In short: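 KB-8-5-11, a colchicine-selected P-gp-overexpressing KB-3-1 subline, was grown without colchicine for the assay. Cells were seeded at 500 cells/well, dosed in concentration-response and incubated 72 h at 37 degree C, 5% CO2. Viability was read by CellTiter-Glo luminescence.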

[7] = Natriuretic polypeptide receptor (hNpr1) antagonism - Pilot counterscreen GloSensor control cell line (AID 1347045; calls by dose curve)
In short: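 HEK293 cGMP GloSensor cells preloaded 2 h with 2% GloSensor reagent, then compound 30 min before baseline luminescence read. Stimulated with 50 uM sodium nitroprusside, 20 min at room temperature, then read again; counterscreen for Npr1 antagonism.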

[8] = target: Atrial natriuretic peptide receptor 1 (Homo sapiens) (UniProt P16066); assay: Natriuretic polypeptide receptor (hNpr1) antagonism - Pilot screen (AID 1347049; calls by dose curve;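 note: agonist-evoked cGMP luminescence read 20 min after hNppA addition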)
In short: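 Readout is cGMP-driven firefly luciferase luminescence in HEK293 cells carrying hNpr1 and a PDE5-domain GloSensor, read before and 20 min after 0.1 nM hNppA stimulation. Cells had 2% substrate reagent for 2 h and test compound for 30 min.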

[9] = target: Atrial natriuretic peptide receptor 2 (Homo sapiens) (UniProt P20594); assay: Natriuretic polypeptide receptor (hNpr2) antagonism - Pilot subtype selectivity assay (AID 1347050; calls by dose curve)
In short: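 Pilot selectivity screen against hNpr2: HEK293 cGMP-sensor cells are treated with LOPAC1280 compounds, then with hNppC peptide at 1 nM final. The cGMP-driven luminescence change over 20 min at room temperature is the read-out.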

[10] = qHTS assay to identify small molecule inhibitors of chordoma cells - UCH-1 (AID 1259355); note: nearly all actives have a fitted effect of over 55% in size
In short: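 Seed 800 cells per well; incubate overnight at 37 C, 5% CO2. Add test compounds (15 concentrations), then the auranofin–topoisomerase-agent combination. Incubate 48hr, add CellTiter-Glo, wait 30min, read luminescence.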

[11] = qHTS assay to identify small molecule inhibitors of chordoma cells - UCH-2 (AID 1259356)
[12] = qHTS Screen of the MIPE 4.0 Collection Against Ewings Sarcoma (RDES) (AID 1259252); note: nearly all actives have a fitted effect of over 35% in size; note: potency is the fitted concentration of half-maximal effect
In short: as §1

[13] = P-glycoprotein substrates identified in KB-3-1 adenocarcinoma cell line, qHTS therapeutic library screen (AID 1346986); note: nearly all actives have a fitted effect of over 60% in size
In short: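 Cells seeded 500/well in DMEM/10% FCS; compounds pinned in dose-response; 72 h incubation; CellTiter-Glo added, 5 min, luminescence. KB-8-5-11 run ±tariquidar to test reversal of P-gp resistance.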

[14] = Identifying Small Molecule Inhibitors of Pancreatic Cancer Stem Cells (A278, Adherent) (AID 1259361);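 note: viability read after 48 h compound exposure; nearly all actives have a fitted effect of over 35% in size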
In short: (§2)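 Adherent (2D) versus sphere (3D) formats; spheres generated 14 d in SCM beforehand. Compound transferred by pin tool after 4 h, 48 h incubation, CellTiter-Glo endpoint.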

[15] = Identifying Small Molecule Inhibitors of Pancreatic Cancer Stem Cells (SN12C, Adherent) (AID 1259358);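 note: cell survival measured after 48 h of compound exposure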
In short: as §2

Sequence of Atrial natriuretic peptide receptor 2 (Homo sapiens) (P20594 whole entry, looked up): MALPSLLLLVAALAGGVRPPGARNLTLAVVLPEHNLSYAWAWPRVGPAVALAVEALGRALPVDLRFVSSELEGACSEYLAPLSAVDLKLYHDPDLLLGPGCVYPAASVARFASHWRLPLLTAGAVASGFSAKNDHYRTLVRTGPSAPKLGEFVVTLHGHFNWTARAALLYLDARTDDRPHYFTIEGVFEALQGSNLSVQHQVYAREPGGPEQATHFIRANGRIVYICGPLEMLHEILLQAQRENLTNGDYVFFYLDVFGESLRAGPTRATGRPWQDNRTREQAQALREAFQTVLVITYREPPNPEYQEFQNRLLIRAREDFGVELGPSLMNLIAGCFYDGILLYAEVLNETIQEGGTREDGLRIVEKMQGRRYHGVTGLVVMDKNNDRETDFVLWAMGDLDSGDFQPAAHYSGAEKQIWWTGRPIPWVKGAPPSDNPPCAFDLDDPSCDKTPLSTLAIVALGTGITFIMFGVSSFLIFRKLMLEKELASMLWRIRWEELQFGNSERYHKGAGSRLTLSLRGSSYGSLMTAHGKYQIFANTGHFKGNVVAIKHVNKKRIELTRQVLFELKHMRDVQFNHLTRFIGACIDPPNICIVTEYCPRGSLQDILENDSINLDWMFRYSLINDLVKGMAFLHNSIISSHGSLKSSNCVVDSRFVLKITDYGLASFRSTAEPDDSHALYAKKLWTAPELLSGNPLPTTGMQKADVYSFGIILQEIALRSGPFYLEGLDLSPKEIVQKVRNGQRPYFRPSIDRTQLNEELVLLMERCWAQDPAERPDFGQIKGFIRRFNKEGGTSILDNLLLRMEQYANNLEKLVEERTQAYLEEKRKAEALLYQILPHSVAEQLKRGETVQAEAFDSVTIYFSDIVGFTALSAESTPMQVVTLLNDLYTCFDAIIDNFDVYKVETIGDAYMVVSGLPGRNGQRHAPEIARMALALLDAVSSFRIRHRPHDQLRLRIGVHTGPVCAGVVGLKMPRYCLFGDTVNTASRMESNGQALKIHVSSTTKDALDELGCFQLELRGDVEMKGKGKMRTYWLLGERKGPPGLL
Sequence of Atrial natriuretic peptide receptor 1 (Homo sapiens) (P16066 whole entry, looked up): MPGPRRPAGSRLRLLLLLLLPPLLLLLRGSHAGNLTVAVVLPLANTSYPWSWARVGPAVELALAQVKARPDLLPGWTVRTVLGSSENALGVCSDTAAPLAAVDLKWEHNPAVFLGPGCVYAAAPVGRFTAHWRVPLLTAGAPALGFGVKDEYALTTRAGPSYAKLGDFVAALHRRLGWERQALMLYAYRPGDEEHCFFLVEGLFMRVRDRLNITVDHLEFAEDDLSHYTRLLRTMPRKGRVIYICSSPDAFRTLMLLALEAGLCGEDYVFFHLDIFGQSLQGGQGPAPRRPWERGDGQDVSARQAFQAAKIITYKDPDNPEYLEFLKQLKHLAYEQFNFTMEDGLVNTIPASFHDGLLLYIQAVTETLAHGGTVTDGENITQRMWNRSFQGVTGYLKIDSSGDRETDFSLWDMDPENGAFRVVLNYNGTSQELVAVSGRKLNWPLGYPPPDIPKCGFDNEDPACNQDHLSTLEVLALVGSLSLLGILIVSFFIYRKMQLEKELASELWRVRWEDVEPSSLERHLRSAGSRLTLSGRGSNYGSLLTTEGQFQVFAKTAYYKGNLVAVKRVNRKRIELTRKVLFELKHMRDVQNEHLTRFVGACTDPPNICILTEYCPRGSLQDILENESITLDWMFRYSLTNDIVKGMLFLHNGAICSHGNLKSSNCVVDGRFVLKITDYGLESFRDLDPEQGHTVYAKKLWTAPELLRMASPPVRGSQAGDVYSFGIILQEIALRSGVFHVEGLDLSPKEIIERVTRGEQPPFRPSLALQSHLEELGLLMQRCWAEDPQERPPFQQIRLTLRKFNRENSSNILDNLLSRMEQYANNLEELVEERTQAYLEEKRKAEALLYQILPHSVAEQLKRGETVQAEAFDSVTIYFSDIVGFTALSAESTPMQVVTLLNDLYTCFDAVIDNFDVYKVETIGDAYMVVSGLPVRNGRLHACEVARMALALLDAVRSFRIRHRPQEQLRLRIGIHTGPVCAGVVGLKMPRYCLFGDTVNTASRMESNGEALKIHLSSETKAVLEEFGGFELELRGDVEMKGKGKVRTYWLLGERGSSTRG

For `CN(C)CCCC1(c2ccc(F)cc2)OCc2cc(C#N)ccc21` (stereo not given), the viability (% of control) [1] was 99.6%, the Potency [2] was “inactive” and the Potency [3] was 14.8 µM (active). The Potency [4] was “inactive”, the Potency [5] was 16.6 µM (active) and the Potency [6] was “inactive”. For the same compound, the Potency [7] was “inactive”, the Potency [8] was “inactive” and the Potency [9] was “inactive”.
For `O=C(O)c1cn(-c2ccc(F)cc2)c2cc(N3CCNCC3)c(F)cc2c1=O`, the viability (% of control) [1] was 79.5%, the Potency [2] was “inactive” and the Potency [5] was “inactive”. For the same compound, the Potency [10] was “inactive”, the Potency [11] was “inactive” and the Potency [6] was “inactive”.
With `O=P(O)(O)C(O)(Cn1ccnc1)P(=O)(O)O` the viability (% of control) [1] was 108% [at 23.2 µM], the Potency [2] was “inactive” and the Potency [12] was “inactive”. The Potency [3] was “inactive”, the Potency [4] was “inactive” and the Potency [5] was “inactive”. For the same compound, the Potency [10] was “inactive” and the Potency [11] was “inactive”.
In the case of `O=C1c2c(O)cc(O)cc2OC(c2ccc(O)c(O)c2)C1O` (stereo not given), the viability (% of control) [1] is reported as 105%, the Potency [2] is reported as “inactive” and the Potency [4] is reported as “inactive”. For the same compound, the Potency [13] was “inactive”, the Potency [7] was “inactive” and the Potency [8] was “inactive”. The Potency [9] was “inactive”.
In the case of `Nc1nc(Cl)nc2c1ncn2[C@H]1C[C@H](O)[C@@H](CO)O1`, the viability (% of control) [1] is reported as 12%, the Potency [2] is reported as “inactive” and the Potency [12] is reported as 0.235 µM (active). The Potency [3] was 0.372 µM (active), the Potency [4] was 0.372 µM (active) and the Potency [10] was “inactive”. For the same compound, the Potency [11] was “inactive”, the IC50 (viability decrease) [14] was 0.0959 µM (active) and the Potency [6] was “inactive”.
With `CC(C)Oc1ccc2c(=O)c(-c3ccccc3)coc2c1` the viability (% of control) [1] was 102%, the Potency [2] was 10.5 µM (active) and the Potency [4] was “inactive”. For the same compound, the Potency [5] was “inactive”, the Potency [10] was “inactive” and the Potency [11] was “inactive”.
For `CCN(CCO)CCCC(C)Nc1ccnc2cc(Cl)ccc12` (stereo not given), the viability (% of control) [1] was 8.28%, the Potency [2] was “inactive” and the Potency [5] was 23.5 µM (active). The Potency [10] was “inactive”, the Potency [11] was “inactive” and the Potency [15] was “inactive”. For the same compound, the IC50 (viability decrease) [14] was “inactive” and the Potency [6] was “inactive”.
In the case of `CN(C)C(=O)COC(=O)Cc1ccc(OC(=O)c2ccc(N=C(N)N)cc2)cc1`, the viability (% of control) [1] is reported as 104%, the Potency [2] is reported as “inactive” and the Potency [12] is reported as 16.6 µM (active). For the same compound, the Potency [5] was 0.0469 µM (active), the Potency [10] was “inactive” and the Potency [11] was “inactive”. For the same compound, the Potency [6] was “inactive”.
For `Clc1ccc(C(Cn2ccnc2)OCc2ccsc2Cl)c(Cl)c1` (stereo not given), the viability (% of control) [1] was 32.2%, the Potency [2] was “inactive” and the Potency [10] was “inactive”. For the same compound, the Potency [11] was “inactive” and the Potency [6] was 18.4 µM (active).
